# High-throughput results from PubChem BioAssay.
# Pf Dd2 inh = P. falciparum Dd2 growth inhibitors, primary screen, SYBR Green fluorescence, single dose replicates; 72 h; active compounds read low; activity change, % at 10 µM; 94,000 tested, 2.3% active; AID 1159554, 2015; in the data active means activity change below about -80%; inconclusive means no clear call, values can overlap the other calls
# C diff HTS = C. difficile growth inhibitors, primary screen, HTS. Clostridium difficile clinical isolate growth, OD600, 24 h; active compounds read low. growth activity, negative = inhibition, % at 16 µg/mL (by protocol). AID 1259249, 2017. 86,000 tested, 0.25% active;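 active means mean growth activity at or below -80% and every replicate also at or below -80%; inconclusive means mean at or below -80% but some replicate above -80%; inactive means mean growth activity above -80%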;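 further: 0% = DMSO wells and -100% = levofloxacin 16 µg/mL wells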
# Active calls of the source: *; u = inconclusive; x = no result given. A selection: hits, their analogues and other compounds. The true share with any hit is near 2.4%.
SMILES,Pf Dd2 inh,C diff HTS
C[C@@H]1CN([C@H](C)CO)C(=O)c2cc(NC(=O)c3ccccc3)ccc2O[C@@H](C)CCCCO[C@H]1CN(C)S(C)(=O)=O,x,-1
COc1ccc2c3c(n(C)c2c1)[C@H](CO)NCC31CN(CC2CCOCC2)C1,4,-1
C[C@@H]1CN([C@@H](C)CO)C(=O)c2cc(NC(=O)Nc3ccccc3)ccc2O[C@@H](C)CCCCO[C@H]1CN(C)CC1CCCCC1,-75,9
C[C@@H]1CN([C@@H](C)CO)C(=O)c2cccc(NC(=O)NC3CCCCC3)c2O[C@@H]1CN(C)Cc1ccc(C(=O)Nc2ccccc2N)cc1,-90*,x
COc1ccc(NC(=O)N(C)C[C@H]2OCc3cn(nn3)CCCC(=O)N([C@H](C)CO)C[C@H]2C)c(OC)c1,6,-5
C[C@@H]1CN([C@@H](C)CO)C(=O)c2c(c3ccccc3n2C)-c2ccccc2CO[C@@H]1CN(C)S(=O)(=O)c1ccc(C(F)(F)F)cc1,-89*,1
C[C@H](CO)N1C[C@H](C)[C@@H](CN(C)C(=O)c2ccncc2)Oc2cc(-c3cccc(C#N)c3)ccc2S1(=O)=O,-19,3
O=C(C[C@H]1CC[C@H]2[C@@H](COC[C@@H](O)CN2C(=O)Nc2cc(Cl)cc(Cl)c2)O1)NCC1CCCCC1,-3,4
COc1ccc(S(=O)(=O)N2CC3(CN(Cc4ccncc4)[C@H](CO)c4[nH]c5cc(OC)ccc5c43)C2)cc1,-62,-3
C[C@H]1CCCCO[C@H](CN(C)S(=O)(=O)c2cccs2)[C@@H](C)CN([C@@H](C)CO)C(=O)c2cc(NC(=O)Nc3cccc4ccccc34)ccc2O1,-60,1
C[C@@H]1CN([C@@H](C)CO)C(=O)c2cc(N(C)C)ccc2O[C@@H](C)CCCCO[C@@H]1CN(C)C(=O)Nc1ccc2c(c1)OCO2,-36,1
COc1ccc2c3c([nH]c2c1)[C@@H](CO)N(Cc1ccccc1F)CC31CN(C(=O)C2CCC2)C1,-92*,12
O=C(Nc1ccccc1)N1C[C@@H]2N[C@H](C1)[C@@H]2c1ccc(/C=C/c2ccccc2)cc1,-89*,-97*
COc1ccc(NC(=O)Nc2ccc3c(c2)C(=O)N([C@@H](C)CO)C[C@H](C)[C@@H](CN(C)S(=O)(=O)c2ccc(C)cc2)OCCCC[C@@H](C)O3)cc1,-83*,x
CC(=O)N1[C@@H](CO)[C@@H](c2ccccc2)C12CN(C(=O)Cc1ccccc1)C2,-12,1
COc1ccccc1C#Cc1ccc2c(c1)[C@@H]1[C@@H](CCN1C(=O)c1ccncc1)[C@H](CO)N2,-63,12
O=S(=O)(N[C@H]1CC[C@H](CCn2cc(C3CC3)nn2)O[C@@H]1CO)c1ccc(Cl)cc1,-5,-2
COc1cccc(CN2[C@@H]3CNC[C@H]2[C@H]3c2ccc(-c3ccccc3OC)cc2)c1,u,-8
C[C@@H]1CN([C@@H](C)CO)C(=O)c2cccc(NS(=O)(=O)c3ccc(Cl)cc3)c2O[C@@H]1CN(C)C(=O)Nc1ccc(F)cc1,-18,11
O=C(c1cnccn1)N1CC(=O)N2[C@@H](CO)[C@H](c3ccc(C#CCc4ccccc4)cc3)[C@@H]2C1,-88*,-13
COc1cccc(-c2ccc(C3[C@@H]4CN(Cc5cccc(F)c5)C[C@H]3N4)cc2)c1 (stereo partly drawn),-66,-99*
COc1ccc(S(=O)(=O)Nc2ccc3c(c2)C(=O)N([C@H](C)CO)C[C@H](C)[C@@H](CN(C)C(=O)Cc2ccccc2)OCCCC[C@H](C)O3)cc1,23,4
CN1[C@H](C(=O)NC2Cc3ccccc3C2)[C@@H](CO)[C@@H]2Cn3c(ccc(-c4ccccc4)c3=O)[C@@H]21,-15,-2
C[C@@H]1CCCCO[C@H](CN(C)S(=O)(=O)c2ccc(F)cc2)[C@H](C)CN([C@H](C)CO)C(=O)c2cc(NC(=O)C3CCCCC3)ccc2O1,-79,-5
Cc1ccc(S(=O)(=O)N(C)C[C@@H]2OCCCC[C@H](C)Oc3ccc(NC(=O)C4CCCCC4)cc3C(=O)N([C@@H](C)CO)C[C@H]2C)cc1,-85*,0
SMILES,Pf Dd2 inh,C diff HTS
C[C@H]1CCCCO[C@H](CN(C)S(=O)(=O)c2cccs2)[C@@H](C)CN([C@@H](C)CO)C(=O)c2cc(NC(=O)C3CCCCC3)ccc2O1,-78,2
CCC(=O)N[C@@H]1CC[C@@H](CCNS(=O)(=O)c2ccc(Cl)cc2)O[C@@H]1CO,16,2
O=C(C[C@H]1CC[C@H](NS(=O)(=O)c2ccccc2)[C@H](CO)O1)NCc1ccccc1F,-19,-1
O=C(c1ccc2c(c1)OCO2)N1CC(=O)N2[C@H](CO)[C@H](c3ccc(C#Cc4ccccc4)cc3)[C@H]2C1,-82*,10
COc1ccc(S(=O)(=O)Nc2ccc3c(c2)CC(=O)N([C@@H](C)CO)C[C@H](C)[C@H](CN(C)Cc2ccc(C(=O)Nc4ccccc4N)cc2)O3)cc1,-79,0
C[C@H](CO)N1C[C@H](C)[C@H](CN(C)Cc2ccccc2)Oc2c(NC(=O)c3nc4ccccc4s3)cccc2C1=O,-25,2
